3 compounds from PubChem BioAssay (EPA / NIEHS) can be followed below.

Assay [1] in a line: CEETOX_H295R_PROG: CeeTox H295R High-throughput Steroidogenesis Assay for Progesterone (PROG) (AID 2283442).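 For AC50: human H295R adrenal cells primed with 10 µM forskolin before dosing; progesterone secreted into medium by H295R cells measured by HPLC-MS/MS.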 As to conditions: actives raise or lower the signal. The procedure, abridged: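 Steps: seed H295R cells and let them adhere overnight; prime 48 h with 10 uM forskolin; dose with compound in DMSO at 0.1% final for 48 h; extract medium steroids with MTBE; measure progesterone by LC-MS/MS. MTT viability was run in the same wells.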

Read-out in assay [2]: Fatty acid synthase (Homo sapiens) (UniProt P49327)
The assay can be described thus: LTEA_HepaRG_FASN: Life Technologies and Expression Analysis (LTEA) Assay for Fatty Acid Synthase (FASN) using HepaRG (AID 2283448).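 For AC50: differentiated human HepaRG liver cells in serum-free induction medium.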 The conditions noted are these: mRNA level, 48 h; actives raise or lower the signal. The procedure, abridged:
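Cells were plated, cultured 48 h, switched to serum-free induction medium, then dosed in duplicate (max 100 uM, half-log dilutions, 0.5% DMSO) for 48 h. RNA was then isolated and FASN quantified by qRT-PCR.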

Read-out in assay [3]: Cyclin Dependent Kinase Inhibitor 1A (CDKN1A), CDKN1A (gene 1026)
The assay can be described thus: LTEA_HepaRG_CDKN1A: Life Technologies and Expression Analysis (LTEA) Assay for Cyclin Dependent Kinase Inhibitor 1A (CDKN1A) using HepaRG (AID 2283450). As to conditions: mRNA level, 48 h; actives raise or lower the signal. The essentials:
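Read-out is CDKN1A mRNA by TaqMan qRT-PCR, normalized to three housekeeping genes and fitted in both directions against the DMSO baseline. Human HepaRG cells were treated 48 h with test chemicals up to 100 uM in half-log steps, 0.5% DMSO.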

Read-out in assay [4]: Cyclin D1 (CCND1), CCND1 (gene 595)
Nature of the assay: LTEA_HepaRG_CCND1: Life Technologies and Expression Analysis (LTEA) Assay for Cyclin D1 (CCND1) using HepaRG (AID 2283451).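 For AC50: differentiated human HepaRG liver cells in serum-free induction medium; TaqMan qRT-PCR transcript level normalised to ACTB GAPDH and POLR2A housekeeping genes.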 As to conditions: mRNA level, 48 h; actives raise or lower the signal. The essentials:
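HepaRG plated 48 h, medium switched to serum-free induction medium, chemicals added in duplicate (top 100 uM, half-log steps, 0.5% DMSO) for 48 h, cells lysed, RNA measured by TaqMan qRT-PCR.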

Read-out in assay [5]: catalase (CAT), CAT (gene 847)
The assay can be described thus: LTEA_HepaRG_CAT: Life Technologies and Expression Analysis (LTEA) Assay for catalase (CAT) using HepaRG (AID 2283452). As to conditions: mRNA level, 48 h; actives raise or lower the signal. The procedure, abridged: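 Expression of CAT was quantified by TaqMan qRT-PCR with ACTB/GAPDH/POLR2A normalization after 48 h chemical exposure of HepaRG. Eight-point half-log series, top 100 uM, in 0.5% DMSO; gain or loss fitted against vehicle.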

Read-out in assay [6]: flavin-containing dimethylaniline monooxygenases 3 (FMO3), FMO3 (gene 2328)
The assay can be described thus: LTEA_HepaRG_FMO3: Life Technologies and Expression Analysis (LTEA) Assay for flavin-containing dimethylaniline monooxygenases 3 (FMO3) using HepaRG (AID 2283453).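 For AC50: differentiated human HepaRG liver cells in serum-free induction medium.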 As to conditions: mRNA level, 48 h; actives raise or lower the signal. The procedure, abridged:
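FMO3 transcript quantified by TaqMan qRT-PCR against three housekeeping genes after 48 h chemical exposure of HepaRG cells. Eight-point half-log series, top 100 uM, 0.5% DMSO vehicle; phenobarbital 1mM induction control; up- or down-regulation fitted.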

Read-out in assay [7]: Cytochrome P450 (CYP1A1), CYP1A1 (gene 1543)
The assay can be described thus: LTEA_HepaRG_CYP1A1: Life Technologies and Expression Analysis (LTEA) Assay for Cytochrome P450 (CYP1A1) using HepaRG (AID 2283454). As to conditions: mRNA level, 48 h; actives raise or lower the signal. The essentials: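 HepaRG, 48 h post-plating switched to serum-free induction medium; 8-pt conc-response (top 100 uM, half-log, 0.5% DMSO), duplicates, 48 h. Lysis in RLT, TaqMan qRT-PCR for CYP1A1; gain or loss vs DMSO.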

Read-out in assay [8]: CFLAR gene, CFLAR (gene 8837)
Nature of the assay: LTEA_HepaRG_CFLAR: Life Technologies and Expression Analysis (LTEA) Assay for CFLAR gene using HepaRG (AID 2283455). The conditions noted are these: mRNA level, 48 h; actives raise or lower the signal. The essentials:
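Transcript level by qRT-PCR (normalized to ACTB, GAPDH and POLR2A) after 48 h chemical exposure of HepaRG cells, top concentration 100 uM with half-log steps, 0.5% DMSO vehicle, duplicates; fitted bidirectionally against DMSO baseline.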

Read-out in assay [9]: Forkhead box O1 (FOXO1), FOXO1 (gene 2308)
The assay can be described thus: LTEA_HepaRG_FOXO1: Life Technologies and Expression Analysis (LTEA) Assay for Forkhead box O1 (FOXO1) using HepaRG (AID 2283456). As to conditions: mRNA level, 48 h; actives raise or lower the signal. The essentials: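 FOXO1 transcript quantified by qRT-PCR after 48 h chemical exposure (top 100 uM, half-log steps, 0.5% DMSO) of HepaRG cells, housekeeping-normalized (ACTB/GAPDH/POLR2A). Changes fitted in both directions relative to vehicle.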

Read-out in assay [10]: growth arrest and DNA damage 45 (GADD45A), GADD45A (gene 1647)
Nature of the assay: LTEA_HepaRG_GADD45A: Life Technologies and Expression Analysis (LTEA) Assay for growth arrest and DNA damage 45 (GADD45A) using HepaRG (AID 2283458). The conditions noted are these: mRNA level, 48 h; actives raise or lower the signal. The procedure, abridged: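 Transcript induction or loss, quantified by TaqMan qRT-PCR against three housekeeping genes, is the read-out. HepaRG cells received chemicals for 48 h across eight half-log concentrations from 100 uM in 0.5% DMSO; gain and loss fitted relative to DMSO.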

Read-out in assay [11]: Forkhead box O3 (FOXO3), FOXO3 (gene 2309)
Nature of the assay: LTEA_HepaRG_FOXO3: Life Technologies and Expression Analysis (LTEA) Assay for Forkhead box O3 (FOXO3) using HepaRG (AID 2283459). As to conditions: mRNA level, 48 h; actives raise or lower the signal. The essentials: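 FOXO3 transcript measured by qRT-PCR (normalized to ACTB, GAPDH, POLR2A) after 48 h exposure of HepaRG cells in serum-free induction medium. Duplicates, eight half-log concentrations up to 100 uM, 0.5% DMSO; gain or loss fitted against DMSO.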

Read-out in assay [12]: ABC Transporter (ABCB1), ABCB1 (gene 5243)
The assay can be described thus: LTEA_HepaRG_ABCB1: Life Technologies and Expression Analysis (LTEA) Assay for ABC Transporter (ABCB1) using HepaRG (AID 2283460). The conditions noted are these: mRNA level, 48 h; actives raise or lower the signal. The essentials: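 ABCB1 transcript level measured by TaqMan qRT-PCR against three housekeeping genes after 48 h chemical exposure of differentiated HepaRG cells. Top concentration 100 uM, half-log steps, eight points, 0.5% DMSO vehicle; bidirectional fit relative to DMSO.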

Read-out in assay [13]: growth arrest and DNA damage 45 (GADD45B), GADD45B (gene 4616)
Nature of the assay: LTEA_HepaRG_GADD45B: Life Technologies and Expression Analysis (LTEA) Assay for growth arrest and DNA damage 45 (GADD45B) using HepaRG (AID 2283461). As to conditions: mRNA level, 48 h; actives raise or lower the signal. The essentials: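 HepaRG, ~100,000 cells/well, 48 h plating; serum-free induction medium; cpd 100 uM top, half-log x8, 0.5% DMSO, duplicate, 48 h; lysis in RLT, RNA isolation, qRT-PCR; norm ACTB/GAPDH/POLR2A; bidirectional fit vs DMSO.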

Read-out in assay [14]: ABC Transporter (ABCC3), ABCC3 (gene 8714)
Nature of the assay: LTEA_HepaRG_ABCC3: Life Technologies and Expression Analysis (LTEA) Assay for ABC Transporter (ABCC3) using HepaRG (AID 2283462). As to conditions: mRNA level, 48 h; actives raise or lower the signal. The procedure, abridged:
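Human HepaRG, 48 h dosing, 8-pt half-log series from 100 uM, 0.5% DMSO vehicle, duplicates. ABCC3 mRNA by TaqMan qRT-PCR, housekeeping-normalized; bidirectional curve fit vs DMSO.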

Read-out in assay [15]: ABC Transporter (ABCB11), ABCB11 (gene 8647)
The assay can be described thus: LTEA_HepaRG_ABCB11: Life Technologies and Expression Analysis (LTEA) Assay for ABC Transporter (ABCB11) using HepaRG (AID 2283463). The conditions noted are these: mRNA level, 48 h; actives raise or lower the signal. The essentials:
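ABCB11 transcript levels quantified by TaqMan qRT-PCR against three housekeeping genes after 48 h chemical exposure of HepaRG cultures. Concentrations up to 100 uM in half-log steps, 0.5% DMSO vehicle; both induction and suppression scored.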

Read-out in assay [16]: ABC Transporter (ABCC2), ABCC2 (gene 1244)
The assay can be described thus: LTEA_HepaRG_ABCC2: Life Technologies and Expression Analysis (LTEA) Assay for ABC Transporter (ABCC2) using HepaRG (AID 2283464). The conditions noted are these: mRNA level, 48 h; actives raise or lower the signal. The procedure, abridged: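 HepaRG, 48 h post-plating; serum-free induction medium; cpd 8-pt, 100 uM top, half-log, 0.5% DMSO, duplicate, 48 h. Readout: ABCC2 mRNA by qRT-PCR, norm. ACTB/GAPDH/POLR2A. Bidirectional fit vs DMSO baseline.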

Read-out in assay [17]: Broad substrate specificity ATP-binding cassette transporter ABCG2 (Homo sapiens) (UniProt Q9UNQ0)
Nature of the assay: LTEA_HepaRG_ABCG2: Life Technologies and Expression Analysis (LTEA) Assay for ABC Transporter (ABCG2) using HepaRG (AID 2283465). As to conditions: mRNA level, 48 h; actives raise or lower the signal. The procedure, abridged: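 ABCG2 transcript was quantified by TaqMan qRT-PCR against three housekeeping genes in HepaRG cells. Cells were treated in duplicate for 48 h across an 8-point half-log series up to 100 uM, with 0.5% DMSO vehicle. Gain or loss versus DMSO was fit.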

Read-out in assay [18]: Cyclin D2 (CCND2), CCND2 (gene 894)
The assay can be described thus: LTEA_HepaRG_CCND2: Life Technologies and Expression Analysis (LTEA) Assay for Cyclin D2 (CCND2) using HepaRG (AID 2283449). The conditions noted are these: mRNA level, 48 h; actives raise or lower the signal. The procedure, abridged:
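CCND2 transcript levels, quantified by qRT-PCR and normalised to three housekeeping genes, were fitted bidirectionally against 0.5% DMSO. HepaRG cultures were dosed 48 h in duplicate with an 8-point half-log series up to 100 uM.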

Active and inactive are the calls of the source. Rule for the calls: active = hit-call score of the fitted dose curve at least 0.9, where 1 is the maximum; inactive = score below 0.9.

Chain of Broad substrate specificity ATP-binding cassette transporter ABCG2 (Homo sapiens) (Q9UNQ0 whole entry, looked up): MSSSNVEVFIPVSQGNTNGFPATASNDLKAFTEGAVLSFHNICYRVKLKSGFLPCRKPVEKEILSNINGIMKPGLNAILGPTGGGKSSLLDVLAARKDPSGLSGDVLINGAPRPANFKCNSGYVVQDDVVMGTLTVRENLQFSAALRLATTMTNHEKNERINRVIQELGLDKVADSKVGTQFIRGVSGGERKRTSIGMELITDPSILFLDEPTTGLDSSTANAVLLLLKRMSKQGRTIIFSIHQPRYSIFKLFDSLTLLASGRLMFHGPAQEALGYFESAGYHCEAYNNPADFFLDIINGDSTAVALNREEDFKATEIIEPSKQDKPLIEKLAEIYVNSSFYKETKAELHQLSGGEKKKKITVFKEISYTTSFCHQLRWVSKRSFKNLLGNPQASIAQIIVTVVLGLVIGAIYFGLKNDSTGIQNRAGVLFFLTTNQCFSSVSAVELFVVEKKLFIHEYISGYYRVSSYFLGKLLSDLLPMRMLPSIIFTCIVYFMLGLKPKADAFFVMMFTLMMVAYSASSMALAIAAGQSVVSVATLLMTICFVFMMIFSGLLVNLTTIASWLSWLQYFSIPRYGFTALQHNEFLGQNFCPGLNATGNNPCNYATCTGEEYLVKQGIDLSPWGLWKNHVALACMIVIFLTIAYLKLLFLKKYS
Chain of Fatty acid synthase (Homo sapiens) (P49327 whole entry, looked up): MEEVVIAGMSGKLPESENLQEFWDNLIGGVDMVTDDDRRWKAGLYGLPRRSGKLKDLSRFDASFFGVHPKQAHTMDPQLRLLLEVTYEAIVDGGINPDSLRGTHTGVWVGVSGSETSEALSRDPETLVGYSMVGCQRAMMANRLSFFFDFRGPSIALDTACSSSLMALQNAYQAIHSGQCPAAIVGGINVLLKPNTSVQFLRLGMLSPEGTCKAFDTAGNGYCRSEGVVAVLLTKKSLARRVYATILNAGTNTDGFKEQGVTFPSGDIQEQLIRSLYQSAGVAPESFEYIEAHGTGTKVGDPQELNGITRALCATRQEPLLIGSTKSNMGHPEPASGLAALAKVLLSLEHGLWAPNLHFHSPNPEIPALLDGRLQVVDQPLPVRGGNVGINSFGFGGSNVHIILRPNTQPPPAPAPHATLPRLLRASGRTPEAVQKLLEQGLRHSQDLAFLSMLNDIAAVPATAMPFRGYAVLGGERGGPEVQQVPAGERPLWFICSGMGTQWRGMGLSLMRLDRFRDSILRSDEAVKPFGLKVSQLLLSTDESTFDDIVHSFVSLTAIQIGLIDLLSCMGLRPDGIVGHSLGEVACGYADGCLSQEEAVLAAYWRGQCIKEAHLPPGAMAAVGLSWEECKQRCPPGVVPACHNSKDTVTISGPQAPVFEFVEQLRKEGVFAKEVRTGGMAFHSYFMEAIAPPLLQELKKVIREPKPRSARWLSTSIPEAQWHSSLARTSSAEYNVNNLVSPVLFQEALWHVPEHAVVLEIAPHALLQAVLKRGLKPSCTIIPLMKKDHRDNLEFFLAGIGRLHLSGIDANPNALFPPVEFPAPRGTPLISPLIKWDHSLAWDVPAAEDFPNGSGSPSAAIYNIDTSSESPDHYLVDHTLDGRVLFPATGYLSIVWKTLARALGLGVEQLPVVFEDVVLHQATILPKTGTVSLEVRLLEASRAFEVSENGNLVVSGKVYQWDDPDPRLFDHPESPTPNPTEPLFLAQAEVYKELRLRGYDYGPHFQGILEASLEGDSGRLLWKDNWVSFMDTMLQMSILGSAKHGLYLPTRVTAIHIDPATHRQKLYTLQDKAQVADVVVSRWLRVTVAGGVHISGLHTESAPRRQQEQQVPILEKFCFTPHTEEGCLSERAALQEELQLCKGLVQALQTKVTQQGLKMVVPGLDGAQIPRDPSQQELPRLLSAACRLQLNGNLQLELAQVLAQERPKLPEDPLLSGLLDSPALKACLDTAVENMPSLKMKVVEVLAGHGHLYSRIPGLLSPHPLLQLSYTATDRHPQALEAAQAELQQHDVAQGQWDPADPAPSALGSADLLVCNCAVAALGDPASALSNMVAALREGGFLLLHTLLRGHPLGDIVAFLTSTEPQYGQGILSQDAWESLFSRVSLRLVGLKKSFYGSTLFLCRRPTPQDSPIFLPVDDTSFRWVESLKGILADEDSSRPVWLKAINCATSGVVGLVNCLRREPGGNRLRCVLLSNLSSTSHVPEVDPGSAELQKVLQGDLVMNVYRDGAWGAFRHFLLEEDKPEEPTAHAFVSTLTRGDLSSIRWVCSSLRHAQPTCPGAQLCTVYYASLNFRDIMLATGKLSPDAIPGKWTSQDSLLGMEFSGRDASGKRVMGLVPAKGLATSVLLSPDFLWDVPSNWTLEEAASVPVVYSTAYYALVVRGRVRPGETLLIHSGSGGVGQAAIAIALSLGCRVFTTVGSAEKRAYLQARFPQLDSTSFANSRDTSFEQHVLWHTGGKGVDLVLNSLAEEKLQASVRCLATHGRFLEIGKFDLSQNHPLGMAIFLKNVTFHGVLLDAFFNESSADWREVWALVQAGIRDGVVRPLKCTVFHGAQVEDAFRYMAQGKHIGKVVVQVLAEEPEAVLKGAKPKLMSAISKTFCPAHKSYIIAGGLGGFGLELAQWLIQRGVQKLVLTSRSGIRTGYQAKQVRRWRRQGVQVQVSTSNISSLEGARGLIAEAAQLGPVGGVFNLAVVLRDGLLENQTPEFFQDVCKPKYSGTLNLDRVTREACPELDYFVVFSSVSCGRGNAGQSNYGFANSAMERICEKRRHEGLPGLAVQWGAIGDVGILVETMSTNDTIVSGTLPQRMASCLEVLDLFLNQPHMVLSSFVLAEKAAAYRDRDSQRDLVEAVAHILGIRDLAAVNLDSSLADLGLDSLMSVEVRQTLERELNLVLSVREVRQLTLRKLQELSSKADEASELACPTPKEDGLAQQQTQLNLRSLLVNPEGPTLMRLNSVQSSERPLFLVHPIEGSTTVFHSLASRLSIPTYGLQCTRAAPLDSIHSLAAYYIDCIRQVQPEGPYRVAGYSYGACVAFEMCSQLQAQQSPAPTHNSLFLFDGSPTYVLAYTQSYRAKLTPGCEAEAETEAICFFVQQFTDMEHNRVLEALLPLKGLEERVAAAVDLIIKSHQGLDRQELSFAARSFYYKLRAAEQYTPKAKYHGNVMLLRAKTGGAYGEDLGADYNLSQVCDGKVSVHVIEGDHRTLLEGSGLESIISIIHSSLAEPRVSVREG

`COc1cccc(-c2ccc(/C=C\CN3CCCCCC3)cc2Cl)c1`: the compound was called inactive in assay [1], in assay [3], in [8], in [11] and in [12]. The half-maximal activity concentration (AC50) is 45.2 µM (active) in assay [2]; 72.2 µM (active) in assay [4]; 69.7 µM (active) in assay [5]; 68.8 µM (active) in assay [6]; 45.2 µM (active) in [7]; 70.8 µM (active) in assay [9]. Moreover, the AC50 was 69 µM (active) in assay [10]; 76.2 µM (active) in assay [13]; 75.9 µM (active) in assay [14]; 69.3 µM (active) in [15]; 75.4 µM (active) in assay [16]; 37.8 µM (active) in [17].
Take `CN(C)c1ccc(Cc2ccc(N(C)C)cc2)cc1`: the concentration at half-maximal activity (AC50) in assay [1] is 3.81 µM (active); in [6], 83.1 µM (active); in assay [7], 13.2 µM (active). Moreover, the outcome in [2], in [18], in assay [3], in assay [4], in assay [5] and in [8] was inactive. The call in assay [9], in assay [10], in [11], in [12], in [13] and in [14] was inactive. In addition, the compound was classed as inactive in assay [15] and in assay [17].
As to `CCCCCCCCO`, the outcome in assay [1], in assay [2], in assay [18], in assay [3], in [4] and in assay [5] was inactive. The compound was called inactive in assay [6], in assay [7], in assay [8], in assay [9], in assay [10] and in assay [11]. Moreover, the outcome in assay [12], in [13], in assay [14], in assay [15], in assay [16] and in assay [17] was inactive.
